# Source: PubChem (National Center for Advancing Translational Sciences (NCATS))
# HT1080 IDH1KD tx: HT-1080 IDH1 knockdown cell toxicity (counter line) | Potency, µM (top dose mostly 46.1 µM), inactives show at the highest dose activity, negative = toxicity, most hits filed as cytotoxic | 360,000 tested, 2% active | HT-1080 IDH1 knockdown viability, ATP luminescence, 48 h;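 also: potency is read from the fitted curve at half-maximal effect; 0% = DMSO wells and -100% = cell-free medium wells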
#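 After a 2 h attachment period, IDH1KD HT-1080 cells took pin-transferred compound for 48 h at 37 °C; ATP-based luminescence after 10 min room-temperature reagent incubation reported viability.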
# IL1B secr inh: blocks inflammasome-driven IL-1 beta release | THP-1 LPS/ATP IL-1B secretion, AlphaLISA, 16 h; active compounds read low | activity change, % at 57.5 µM | 360,000 tested, 4.7% active; in the data active = activity change below about -50%; inconclusive = mostly about -30% to -49%
#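 THP-1 cells pretreated 1 hr with compounds (up to 57.5 uM final), then stimulated with LPS (250 ng/mL final) plus ATP (1.25 mM final); secreted IL-1B measured by AlphaLISA after 16 hr, decreased signal indicating inhibition.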
# ELG1 DNA repair: blocks ELG1-dependent DNA repair in HEK293T cells. 330,000 tested, 2.3% active. Potency, µM (highest dose often 46.1 µM), inactives show at the highest dose activity change, negative = inhibition, actives largely listed as inhibitors. HEK293T ELG1-luciferase reporter, luminescence, 16 h; DNA damage induced by 5-fluorouridine; also: potency is read from the fitted curve at half-maximal effect; nearly all actives have a fitted effect of over 55% in size
#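 HEK293T cells expressing luciferase-tagged ELG1 (2,000/well) received 5-Fluorouridine plus compound or DMSO for 16 hr at 37 °C. Luciferase was read by ONE-Glo luminescence after 30 min at room temperature.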
# TDP1 cell noCPT: qHTS for Inhibitors of human tyrosyl-DNA phosphodiesterase 1 (TDP1): qHTS in cells in absence of CPT; Potency, µM (titrated, usually from 46.2 µM), without a hit: top-dose activity change, negative = growth inhibition, hits mostly inhibitors; DT40 Tdp1-/- hTDP1 cells, no CPT, ATP luminescence, 48 h; 420,000 tested, 15% active; AID 686978, 2013; also: potency is read from the fitted curve at half-maximal effect; nearly all actives have a fitted effect of over 55% in size
#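 Readout: luminescence from CellTiter-Glo after 30 min in the dark at RT. Cells: DT40 Tdp1-/- with stable hTDP1, 400/well. Exposure: compounds alone, ≥48 hr, 37 °C.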
# HT1080-NT tox: kills 2HG-producing HT-1080-NT fibrosarcoma cells; HT-1080-NT fibrosarcoma viability, CellTiter-Glo ATP luminescence, 48 h; Potency, µM (doses to about 46.1 µM), inactives show at the top dose activity, negative = less viability, usual class: cytotoxic; 360,000 tested, 1.6% active; AID 686970;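 also: NT is the 2HG producing partner of a matched IDH1 knockdown line; potency is read from the fitted curve at half-maximal effect; 0% = DMSO-treated cells and -100% = media-only wells without cells; nearly all actives have a fitted effect of over 55% in size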
#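 HT-1080-NT fibrosarcoma cells (2HG-overproducing), 750 cells/well in RPMI with 5% FBS, dosed after 2 h and incubated 48 h at 37C. CellTiter-Glo luminescence normalized to DMSO and no-cell wells; concentration-response curves fitted and classed.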
# DT40 TDP1 CPT: DT40-hTDP1 cell growth loss with CPT | chicken DT40 Tdp1-/-;hTDP1 cells + 20 nM CPT, ATP luminescence, 48 h | Potency, µM (highest dose often 46.2 µM), for inactives: top-dose activity change, negative = growth inhibition, hits mostly inhibitors | 420,000 tested, 12% active | AID 686979; also: potency is read from the fitted curve at half-maximal effect; nearly all actives have a fitted effect of over 55% in size
#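 Chicken DT40 Tdp1-/- cells stably complemented with human TDP1 were seeded at 400 cells/well in medium containing 20 nM camptothecin, exposed to pin-transferred compounds, and grown at 37 °C for at least 48 hr. Viability was read as ATP luminescence.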
# The depositor's hits bear a star; u = inconclusive; x = not tested or not shown; [ ] = remark or other dose. This is a sample that favours compounds with a hit; in the whole collection about 19% have one here. Unless noted, calls follow the shape of the dose curve; as a rule, active = well fitted curve in the direction sought with a large enough effect; inconclusive = small, poorly fitted or top-dose-only effect, or another doubt; inactive = no such curve, though single readings can be large; an effect the other way counts as inactive or inconclusive. Unless noted, % is scaled to controls: 0 for no effect and ±100 for the full control effect.
SMILES,HT1080 IDH1KD tx,IL1B secr inh,ELG1 DNA repair,TDP1 cell noCPT,HT1080-NT tox,DT40 TDP1 CPT
O=C(Nc1ccc(C(=O)OC[C@@H]2CCCN3CCCC[C@H]23)cc1)c1cccc(Br)c1,-6%,-6,1%,18µM*,-11%,u
CC1CN(C2=N/C(=C/c3ccc4c(c3)OCO4)C(=O)N2)CC(C)O1 (stereo not drawn),0%,22,21µM*,u,1%,-9%
C/C(CC1CC2=C(CC1(C)C)C(C)(C)CCC2)=N\NC(N)=S (stereo not drawn),5.6µM*,-74*,u,5.8µM*,u,6.5µM*
COCCN1C(=O)c2cc(C(=O)Nc3ccc(OC)c(OC)c3)ccc2C1Nc1ccc(OC)c(OC)c1 (stereo not drawn),4%,-5,-11%,-21%,5%,2%
Cc1cccc(C(=O)N2CCc3cc(CNS(=O)(=O)c4ccc(Cl)s4)ccc32)c1,x,x,x,23µM*,x,23µM*
Oc1ccccc1NCC(O)Cn1ccc2ccccc21 (stereo not drawn),u,u,u,21µM*,u,16µM*
CCOc1ccc(NS(=O)(=O)c2ccc(-c3cc(C)no3)s2)cc1,x,x,x,18µM*,x,u
O=S(=O)(c1ccc(Cl)cc1)c1nnn2c1nc(N1CCCCC1)c1sccc12,x,x,x,16µM*,x,21µM*
CN(C)c1ncnc2c1ncn2C1CCCO1 (stereo not drawn),5%,-1,x,-15%,5%,1%
COc1ccc(/C=C/C(=O)N/C(=C\c2ccco2)C(=O)NCCc2nc3ccccc3[nH]2)cc1,-13%,0,u,18µM*,-15%,21µM*
COC(=O)c1cc2sc(C)cc2n1Cc1nc(-c2cccc(Br)c2)oc1C,x,x,x,-29%,x,0%
N#C/C(=C\c1cccc([N+](=O)[O-])c1)C(=O)NCc1cccnc1,7%,13,21µM*,21µM*,6%,21µM*
O=C(/C(=C/O)N=Nc1ccccc1)c1cccs1,u,-74*,-26%,u,16µM*,u
NC(=O)N1CCC2(CC1)NC(=O)N(c1ccccc1)N2,6.5µM*,15,-17%,-3%,10µM*,28%
CCCCNC(=O)C1(C)CCN1Cc1cc(C)ccc1C (stereo not drawn),17%,0,x,u,2%,23µM*
Cc1nnc2n(Cc3ccccc3)c(=O)c3c4c(sc3n12)COC(C)(C)C4,-2%,-7,-29%,u,-2%,-12%
Cc1cc(C)n(-c2ccc(C(=O)Nc3cccnc3Cl)cc2)n1,2%,-23,-10%,u,-5%,u
CC1(C(=O)Nc2ccc3c(c2)OCO3)CCN1C(=O)CC1CC1 (stereo not drawn),30%,54,x,-9%,27%,-12%
CC(=O)NC(c1ccccc1)c1nc(-c2csc3ccccc23)cs1 (stereo not drawn),-30%,5,x,u,-6%,u
CCc1cccc(NS(=O)(=O)c2ccc3c(c2)N(C)CCO3)c1,u,0,-6%,u,-16%,13µM*
NC(=S)N/N=C\c1c(OCc2ccccc2Cl)ccc2ccccc12,-11%,-19,u,u,-12%,6.5µM*
CCOc1ccc(S(=O)(=O)Nc2cc(OC)ccc2OC)cc1,u,-4,20%,0.33µM*,0.18µM*,0.37µM*
Cc1ccc(C(C)C)c(OCC(=O)NCC2(N3CCOCC3)CCCCC2)c1,x,x,x,7.3µM*,x,9.2µM*
c1ccc(SC23CCCCN(CCC2)C32OCCO2)cc1 (stereo not drawn),5%,44,x,-27%,13%,-22%
CCOC(=O)CSc1n[nH]c(=S)s1,-3%,19,u,0%,1%,-7%
SMILES,HT1080 IDH1KD tx,IL1B secr inh,ELG1 DNA repair,TDP1 cell noCPT,HT1080-NT tox,DT40 TDP1 CPT
CCCn1c(N)c(N(CCOC)C(=O)/C=C/c2cccc(Cl)c2)c(=O)[nH]c1=O,0%,-16,3%,15%,1%,11%
Cc1cccc(C)c1NC(=O)C(c1ccnc2ccccc12)n1c(=O)c(-c2ccco2)nc2ccccc21 (stereo not drawn),-17%,-8,x,16µM*,-18%,u
Nc1c(C(=O)Nc2ccccc2)sc2ncc([N+](=O)[O-])cc12,u,-7,u,u,u,-5%
NC(c1ccccc1)c1csc(NC(=O)Nc2cccc(Cl)c2)n1 (stereo not drawn),16µM*,-104*,x,u,21µM*,u
Cc1cc(N2C3CCC2CC(O)(c2ccc(F)cc2)C3)nc(-c2ccccc2)n1 (stereo not drawn),-4%[9.24 µM],-56*,u,u,14µM*,u
C=CCNC(=O)/C(C#N)=C/c1c(N2CCN(c3ccccc3)CC2)nc2c(C)cccn2c1=O,13%,55,-16%,u,0%,6%
Cc1ccc(NC(=O)c2c(C)nn(-c3ccccc3)c2-n2cccc2)c(Cl)c1,x,x,x,-11%,x,-23%
C=CCN1/C(=C(\C#N)C2=NS(=O)(=O)c3ccccc32)N(C)c2ccccc21,7.1µM*,-9,0%,-3%,13µM*,1%
CCOC(=O)C1CCCN(CC(=O)/C=C2/N(C)c3ccccc3C2(C)C)C1 (stereo not drawn),-11%,-9,-17%,13µM*,-6%,u
Cc1ccc(CN(C(=O)COc2ccc(C)c(C)c2)C2CCS(=O)(=O)C2)o1 (stereo not drawn),4%,19,-2%,u,-2%,u
CCCCN1C(=O)c2[nH]nc(-c3ccccc3O)c2C1c1ccc(C(C)(C)C)cc1 (stereo not drawn),x,x,x,13µM*,x,21µM*
C[C@@H]1CN([C@H](C)CO)C(=O)CCCn2nncc2CO[C@H]1CN(C)C(=O)c1ccncc1,5%,108,x,-1%,-3%,-7%
Cc1cccc(NC(=O)c2sc(-n3nc(C)c(CCC(C)C)c3C)nc2C)c1C,x,x,x,21µM*,x,u
CN(C)c1ccc(C(C(=O)NCC2CCCO2)N(C(=O)c2snc(C(N)=O)c2N)c2ccccc2)cc1 (stereo not drawn),11%,-3,u,u,11%,u
CCOc1ccc(-c2cc3c(=O)n(Cc4nc(-c5ccc(OC)cc5OC)oc4C)ccn3n2)cc1Cl,x,x,x,4%,x,-8%
Cc1cccc(C)c1NC(=O)CN(C)C(=O)C1CC1C (stereo not drawn),-1%,5,18%,5%,1%,-3%
